Measurements from PubChem BioAssay (NCATS).
Records with an inconclusive call do not appear. The source made the active and inactive calls. The call rests on the fitted dose curve; in most records, active means well fitted curve in either direction with a large enough effect (not every such curve was filed as active); inconclusive means small, poorly fitted or top-dose-only effect, or another doubt; inactive means flat fitted curve, though single readings scatter.

biological target: Mitogen-activated protein kinase 10 (Mus musculus) (UniProt Q61831); test: JNK3 AlphaScreen Assay (AID 530); details: JNK3 lysate, c-Jun phosphorylation; series mostly up to 57.1 µM; activity change, negative = inhibition: at the top concentration;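 further: kinase came from lysate of stimulated human HepG2 cells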
Text: NIH Chemical Genomics Center [NCGC]
NIH Molecular Libraries Screening Centers Network [MLSCN]
The c-jun N-terminal kinase (JNK) family are serine/threonine protein kinases that phosphorylate c-jun, a component of the transcription factor […] (AP-1). JNK kinases are members of the mitogen-activated protein kinase family including the extracellular regulated kinases and p38 kinases. Three JNK genes (JNK 1, 2, and 3) have been identified in humans so far. JNK1 and JNK2 have a broad distribution and JNK3 is primarily found in neuronal tissues and cardiac myocytes.
JNK3 has been under consideration as a target for the treatment of neurodegenerative disorders. […] JNK pathway is also involved in pathological process in a mouse model of Parkinson's disease (Xia et al., 2001).
Given these potential tissue distributions and links to neuroprotection, JNK3 inhibitors should provide useful investigational tools to study the role of this kinase in several diseases including, arthritis, stroke, myocardial infarction, ischemic injury and Parkinson's disease.
A homogeneous AlphaScreen is developed to measure the activity of JNK3. AlphaScreen is a two bead-based proximity-dependent chemical energy transfer luminescent assay platform. The phosphorylation of a biotinylated c-jun substrate by JNK3 can be detected with an antibody raised against phosphorylated c-jun. This process brings streptavidin donor beads and Protein-A acceptor beads to within a proximity range of <200 nm, and subsequently lead a chemical luminescent reaction upon exciting donor beads with 680 nm laser excitation light. Inhibition of JNK3 activity by small molecules and subsequent decrease in the antibody binding to biotinylated c-jun could attenuate or abolish this chemical luminescent reaction.
Yang DD, Kuan CY, Whitmarsh AJ, Rincon M, Zheng TS, Davis RJ, Rakic P and Flavell RA (1997) Absence of excitotoxicity-induced apoptosis in the hippocampus of mice lacking the Jnk3 gene. Nature 389:865-870. [PMID: 9349820]
Herdegen T, Claret FX, Kallunki T, Martin-Villalba A, Winter C, Hunter T, and Karin M (1998) Lasting N-terminal phosphorylation of c-Jun and activation of c-Jun N-terminal kinases after neuronal injury. J.Neurosci. 18:5124-5135. [PMID: 9651196]
Xia XG, Harding T, Weller M, Bieneman A, Uney JB and Schulz JB (2001) Gene transfer of the JNK interacting protein-1 protects dopaminergic neurons in the MPTP model of Parkinson's disease. Proc.Natl.Acad.Sci.U.S.A. 98:10433-10438.
NCGC Assay Protocol Summary:
GST-cJun (1-79) (Stratagene, La Jolla CA, #205145) was biotnylated by PerkinElmer (PerkinElmer-BioSignalInc. Montreal, Canada) and was detectable by the streptavidin Donor beads. Anti-(phospho)cJun (Ser73) antibody was from UpState (Charlottesvilles, VA, #06-659). JNK3-containing lysates were generated from HepG2 cells and pre-activated by interleukin1-beta and tumor necrosis factor alpha. All reagents were stored at -20 C before using. Phosphorylated biotinylated-GST-cJun was recognized by Anti-(phospho)cJun (Ser73) antibody and this process brings acceptor and donor beads together. Therefore JNK3 phosphorylation of cJun can be measured by Alpha reading by EnVision (PerkinElmer, Boston, MA).
The composition of kinase buffer was (in mM) 20 tris- HCl (pH 7.6) 10 MgCl2, 1 DTT, and 0.1 Na3VO4 and 0.01% Tween-20. Beads were diluted in detection buffer containing (in mM) 20 tris-HCl (pH 7.7), 20 NaCl and 80 EDTA and 0.3% BSA. The assay was performed at room temperature. All compounds were screened as titrations from 0.6 nM to 46 uM final concentration. The assay was performed in 1536-well format (white solid bottom and untreated) as follows:
Sequence,Parameter,Value,Description
1,Reagent,3 uL,Biotin-GST-cJun, Anti-(phospho)cJun and pre-activated JNK3-containing lysates
2,Compound,23 nL,Final concentration was 0.6nM to 46uM
3,Time,15 minutes,Room Temperature
4,Reagent,1 uL,ATP final concentration 10uM
6,Reagent,0.5 uL,2ng/well bead mixture
[…]
On the % scale 0 is the no-effect control and ±100 the full control effect.

Activity change, negative = inhibition, inactive:
c1ccc(C(c2ccccc2)N2CC3(CCNCC3)C2)cc1 -5.28%
COC(=O)N1CCC2(CCN(Cc3ccccc3OC)CC2)CC1 2.32%
O=C(c1cnccn1)N1CCC2(CC1)CN(Cc1nccs1)C2 7.5%
CCNc1ncc2nc(-c3cc(F)cc(F)c3)c(=O)n(-c3ccc(OC)cc3)c2n1 -2.33%
COc1ccc(-n2c(=O)c(CCc3ccccc3)nc3cnc(N4CCOCC4)nc32)cc1 3.38%
COc1ccc(C(=O)N2CCC3(CC2)CN(c2ncccn2)C3)cc1 1.02%
COCC(=O)N1CCC2(CCCN(C(c3ccccc3)c3ccccc3)C2)CC1 0.596%
Cc1cccc(CNc2ccnc(-c3ccc(C(=O)N(C)C)cc3)n2)c1 -3.62%
Cc1noc(C)c1-c1nc(NCc2ccccc2)c2ccccc2n1 9.97%
O=c1c(-c2cccc(Cl)c2)nc2cncnc2n1Cc1ccccc1Cl -5.51%
CCNc1ncc2nc(-c3cccs3)c(=O)n(-c3ccc(OC)cc3)c2n1 8.34%
COCC(=O)N1CCC2(CC1)CCN(c1cccc(-c3ccccc3)c1)CC2 -14.3%
COc1ccc(C(=O)N2CCC[C@@]3(CCN(C(=O)Nc4cccc(F)c4)C3)C2)cc1 -21.1%
Cn1c(=O)c(-c2ccc(Cl)cc2)nc2cnc(Oc3ccccc3)nc21 0.0181%
CS(=O)(=O)Nc1cccc(-c2nc(NCc3cccs3)c3ccccc3n2)c1 -3.66%
COc1ccccc1-c1cncnc1N(C)Cc1ccco1 -0.448%
FC(F)(F)c1cc(CN2CCC3(CCNCC3)CC2)cc(C(F)(F)F)c1 4.72%
Cn1c(=O)c(-c2cccc(Cl)c2)nc2cncnc21 -21.4%
FC(F)(F)c1ccccc1-c1ccc2ncnc(NC3CC3)c2c1 1.25%
O=C(c1cccc(F)c1)N1CCC[C@@]2(CCN(Cc3ccncc3)C2)C1 0.182%
O=C(c1cnccn1)N1CCC[C@@]2(CCN(Cc3ccccc3)C2)C1 5.3%
N#Cc1ccc(CN2CCCC3(CCN(C(=O)c4ccco4)CC3)C2)cc1 1.41%
COc1ccccc1-c1nc(N2CCOCC2)c2ccccc2n1 0.0771%
O=S(=O)(c1ccccc1)N1CCC2(CCCN(c3ccncc3)C2)CC1 3.14%
COc1ncc2nc(-c3cn(C)c4ccccc34)c(=O)n(Cc3ccc(F)cc3)c2n1 17.5%
COc1ccccc1-c1nccc(Nc2ccc(F)cc2)n1 3.13%
N#Cc1ccc(CN2CCC3(CC2)CCN(C(=O)c2ccncc2)CC3)cc1 1.54%
CCCN[C@@H](C)C(=O)Nc1c(C)csc1C(=O)OC -2.56% [at 25.6 µM]
Cc1cccc(CNc2nc(-c3cccc(NS(C)(=O)=O)c3)nc3ccccc23)c1 2.74%
CCNc1ncc2nc(-c3cccc(C#N)c3)c(=O)n(C)c2n1 40.3%
O=C(c1ccncc1)N1CCC2(CC1)CCN(c1ccccn1)CC2 -7.66%
CN[C@@H](CC(C)C)C(=O)N[C@@H]1C(=O)N[C@H](CC(N)=O)C(=O)N[C@@H]2C(=O)N[C@H]3C(=O)N[C@H](C(=O)N[C@H](C(=O)O)c4cc(O)cc(O)c4-c4cc3ccc4O)[C@H](O)c3ccc(c(Cl)c3)Oc3cc2cc(c3O[C@H]2O[C@@H](CO)[C@@H](O)[C@@H](O)[C@@H]2O[C@@H]2C[C@](C)(N)[C@H](O)[C@H](C)O2)Oc2ccc(cc2Cl)[C@@H]1O -3.25% [at 25.6 µM]
O=C(c1csnn1)N1CCC2(CC1)CCN(c1cccc(-c3ccccc3)c1)CC2 -24.5%
COc1ccc2[nH]cc(CCNc3cc(-c4ccccc4CN(C)C)ncn3)c2c1 -6.41%
O=C(c1cccc(F)c1)N1CCC2(CCCN(Cc3cc(C(F)(F)F)cc(C(F)(F)F)c3)C2)CC1 2.08%
O=C(c1cc(C(F)(F)F)cc(C(F)(F)F)c1)N1CCC2(CC1)CCN(c1ccccc1)CC2 3.19%
O=c1c(-c2ccccc2)nc2cnc(Nc3ccccc3)nc2n1C[C@H]1CCCO1 5.03%
CN(C)C(=O)c1ccc(-c2nc(NCc3cccnc3)c3ccccc3n2)cc1 -23.9%
O=C(c1ccncc1)N1CCC2(CCCN(c3ccccn3)C2)CC1 -9.23%
CN(C)c1ncc2nc(-c3ccc(Cl)cc3)c(=O)n(Cc3ccc(F)cc3)c2n1 17.2%
